# Reference: PubChem BioAssay (NCI)
# Values joined by “and” are separate entries in the source; they are usually repeats but may differ in a detail not shown here. Identical values can stand only once. Compounds without any hit were thinned out: in the full panel of roughly 83,000, 20% have a hit.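 Each cell line was grown in a 96-well plate and treated with one concentration of compound for 48 hours. Values below 10 were considered active.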 A number with no mark means an inactive call. Active and inactive are the calls of the source.
# System: MDA-MB-468 breast
# Assay: NCI-60 one-dose screen, 48 h (100 = growth as untreated, 0 = no growth, -100 = all killed)
# Conditions: 10 µM unless noted
row,Structure (SMILES),growth
1,COc1cc(NC(C)CCCN)c2nc(C)ccc2c1Oc1ccc(F)cc1 (stereo not given),57.3%
2,C=CCn1c(C)nc2cc(Nc3nc(Nc4ccc5nc(C)n(CC=C)c5c4)nc4ccccc34)ccc21,118%
3,Clc1ccc2c(NCCNc3nc(Cl)nc4ccccc34)ccnc2c1,-88.6% (active)
4,COc1ccc(-n2nc(C)c3c(Oc4ccc(NC(=O)Nc5c(Cl)cccc5Cl)cc4)ncnc32)cc1,107%
5,CNC(=O)c1cc(-c2ccc(NC(=O)Nc3ccc(N4CCN(C)CC4)c(C(F)(F)F)c3)cc2)nc2cccnc12,-73.8% (active)
6,COC(=O)[C@H]1Cc2c([nH]c3ccccc23)[C@@H](c2cccs2)N1,101%
7,COc1ccc2nc(-c3ccc(Cl)cc3)cc(-c3nnc(SCC(=O)Nc4ccc(C(C)=O)cc4)n3-c3ccccc3)c2c1,91.2%
8,O=C(Nc1ncc(Cc2ccc(Cl)cc2)s1)c1ccc2c(c1)OCCO2,47.1%
9,O=C1CC2c3cc(-c4cc5ccccc5o4)ccc3CCN2C(=O)N1c1ccccc1 (stereo not given),88.4%
10,CC(=O)n1cc(/C=C2\N=C(c3ccc(Cl)cc3)N(c3ccc(S(=O)(=O)Nc4nccs4)cc3)C2=O)c2ccccc21,96.1%
11,NNC(=O)c1ccc(C(=O)NN)cc1,102%
12,ClCCOCCn1cnc2c(Cl)nc(Cl)nc21,-35.7% (active)
13,CCCn1c(=S)sc2c(NNC(C)=O)nc(C)nc21,93.1%
14,Oc1ccc(/C=N/Nc2nc3ccccc3s2)c(O)c1,20.2%
15,C[C@@H]1O[C@@H](O[C@@H]2C[C@H](c3ccc4c(c3O)C(=O)C3=C(C4=O)[C@@]4(O)C(=O)C[C@](C)(O)C[C@@]4(O)C=C3)O[C@H](C)[C@H]2O)C[C@H](O)[C@@H]1O,106%
16,CN1C(=O)N(C)C2C1NN=c1s/c(=C\c3ccccc3F)c(=O)n12 (stereo not given),11.6%
17,COc1cccc(C(=O)NNc2nc(Cl)nc(Cl)n2)c1,102%
18,Cc1cc(C2(c3cc(C)c(O)cc3C)OS(=O)(=O)c3ccccc32)c(C)cc1O,114%
19,C=C/C(C)=C/C[C@]1(C)[C@H](C)[C@@H](OC(=O)CCC)[C@H](O)[C@@]23C(=C[C@H](OC)C[C@@H]12)[C@@H](OC(=O)CCC)O[C@H]3OC(C)=O,-69% (active)
20,NC(=S)N/N=C(/c1cccs1)C1CC1,37.4%

row,Structure (SMILES),growth
1,CCN(CC)CCn1c(=O)c2cc(OC)c(OC)cc2c2ccc3cc4c(cc3c21)OCO4,-13.5% (active)
2,Cc1nc2n[nH]c(N)c2nc1C,100%
3,NC1C(N)C(N)C1N (stereo not given),122%
4,C/C(C=O)=C\c1ccc2c(c1)OCO2,94.8%
5,Cc1cccc(NC(=O)N/C(N)=N/c2nc3ccccc3s2)c1,17.8%
6,Nc1nccc2c1ccn2-c1cccc(NC(=O)c2ccc(N3CCOCC3)c(C(F)(F)F)c2)c1,-14.2% (active)
7,CSc1nnc2c(=O)n(C)c(=O)n(C)c2n1,108%
8,CC1=CC(=O)c2ccccc2C1=O,111%
9,CCCCCCCCCCCCSC1=CC(=O)C=CC1=O,82.8%
10,O=C(Nc1ccccc1O)c1ccc(CNC(=O)c2sccc2Nc2ccnc(C(F)(F)F)c2)cc1,14.8%
11,CSc1ccc(OC(C)=O)cc1C,93.8%
12,O=C1OC(c2ccc(F)cc2)CC1CN1CCOCC1 (stereo not given),95.8%
13,N#C/C(=C\c1ccc(Br)cc1)n1nnc2cccc(F)c21,-0.554% (active)
14,CC(C)[N+](C)(CCOC(COc1ccccc1)COc1ccccc1)C(C)C,12.8%
15,Cc1cc(O)c(C(C)C)cc1N=O,62.6% and 104%
16,O=C(/C=C/c1ccc(Br)cc1)c1ccc(-n2cc(CN3CCN(c4cc5c(cc4F)c(=O)c(C(=O)O)cn5C4CC4)CC3)nn2)cc1,92.2%
17,COCCn1cc(-c2nc(-c3c[nH]c4ncccc34)cs2)c2ccccc21,-7.09% (active)
18,CCOC(=O)c1ccccc1OC(=O)NNc1ccccc1,83.2%
19,Cn1c(=O)c2[nH]c(CC(=O)O)nc2n(C)c1=O,107%
20,COc1cccc2c(=O)c3c(sc12)c(N1CCNCC1)nc1ccccc13,50.2%
